According to PubChem BioAssay (EPA / NIEHS):
Values joined by “and” are separate entries in the source; they are usually repeats but may differ in a detail not shown here. Identical values can stand only once. Records with an inconclusive call do not appear. The source holds several records for some structures; these can differ, active in one and inactive in another. Active and inactive are the calls of the source. Rule for the calls, unless noted: active = hit-call score of the fitted dose curve at least 0.9, where 1 is the maximum; inconclusive = response in the unintended direction; inactive = score below 0.9.

Assays:
[1] = BSK_3C_VCAM1: BioMAP Diversity Plus: 3C Assay for Vascular cell adhesion molecule 1 (VCAM1) Biomarker Activity (AID 2282999; active = hit-call score of the fitted dose curve at least 0.9, where 1 is the maximum; inactive = score below 0.9); settings: BioMAP 3C HUVEC, VCAM1 ELISA, cytokine-stimulated; actives raise or lower the signal
In short: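 Endothelial cells from human umbilical vein are treated with test chemical. At 24 h, VCAM-1 is measured by ELISA, and responses in either direction are fitted relative to DMSO.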

[2] = BSK_4H_Eotaxin3: BioMAP Diversity Plus: 4H Assay for Eotaxin 3 Biomarker Activity (AID 2283000; active = hit-call score of the fitted dose curve at least 0.9, where 1 is the maximum; inactive = score below 0.9); settings: primary human endothelial cells (HUVEC); actives raise or lower the signal
In short: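 HUVEC, 24 h post-dose, ELISA for Eotaxin-3/CCL26. Gain or loss of signal fitted bidirectionally vs DMSO baseline.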

[3] = biological target: human Peroxisome Proliferator-activated Receptor alpha (PPARa), PPARA (gene 5465) (UniProt Q07869); assay: ATG_PPARa_TRANS: Attagene TRANS-FACTORIAL HepG2 Assay for human Peroxisome Proliferator-activated Receptor alpha (PPARa) (AID 2283001);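 for AC50: potency for gain of reporter signal over DMSO so agonist or activator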
In short: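 Reporter transcripts from GAL4-UAS units in transfected HepG2 were quantified 24 h after dosing. Detection used reverse transcription, PCR, fluorescent primer extension and capillary electrophoresis, with DMSO as baseline.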

[4] = read-out: Intercellular Adhesion Molecule 1 (ICAM1), ICAM1 (gene 3383); assay: BSK_3C_ICAM1: BioMAP Diversity Plus: 3C Assay for Intercellular Adhesion Molecule 1 (ICAM1) Biomarker Activity (AID 2283003; active = hit-call score of the fitted dose curve at least 0.9, where 1 is the maximum; inactive = score below 0.9); settings: primary human endothelial cells (HUVEC); actives raise or lower the signal
In short: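 Primary human umbilical vein endothelial cells in the BioMAP 3C system were exposed to chemicals for 24 h, then ICAM-1 was quantified by ELISA. Activity was fitted bidirectionally against the DMSO negative control baseline.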

[5] = biological target: Retinoic acid receptor alpha (Homo sapiens) (UniProt P10276); assay: ATG_RARa_TRANS: Attagene TRANS-FACTORIAL HepG2 Assay for human Retinoic Acid Receptor alpha (RARa) (AID 2283005)
In short: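 Reporter transcripts, measured by RT-PCR with fluorescent labeling and capillary electrophoresis after 24 h dosing, reflect activity of an exogenous human RARa–GAL4 fusion in transiently transfected HepG2. Fitted for increase relative to DMSO.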

[6] = BSK_3C_Proliferation: Cell Proliferation Assessment in the BioMAP Diversity Plus: 3C Assay (AID 2283006; active = hit-call score of the fitted dose curve at least 0.9, where 1 is the maximum; inactive = score below 0.9;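 for AC50: potency may reflect either rise or fall in cell number versus DMSO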); settings: primary human endothelial cells (HUVEC)
In short: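 Human umbilical vein endothelial cells were grown sub-confluent and exposed to chemical for 48 h, then fixed with 10% TCA and stained with 0.1% sulforhodamine B; absorbance at 560 nm gave relative cell number, fitted bidirectionally against DMSO baseline.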

[7] = biological target: Peroxisome proliferator-activated receptor gamma (Homo sapiens) (UniProt P37231); assay: ATG_PPARg_TRANS: Attagene TRANS-FACTORIAL HepG2 Assay for human Peroxisome Proliferator-activated Receptor-gamma (PPARg) (AID 2283007)
In short: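 Twenty-four hours after chemical dosing of transiently transfected HepG2 cells, isolated RNA was converted to cDNA, reporter sequences amplified and 6-FAM-labelled, then HpaI-digested and analysed by capillary electrophoresis. Signal increase against DMSO was fitted.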

[8] = biological target: Nuclear receptor subfamily 1 group I member 2 (Homo sapiens) (UniProt O75469); assay: ATG_PXR_TRANS: Attagene TRANS-FACTORIAL HepG2 Assay for human Pregnane X Receptor (PXR) (AID 2283008)
In short: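 Fluorescence intensity of FAM-labelled, HpaI-digested reporter amplicons, separated by capillary electrophoresis, quantifies induction. HepG2 cells with PXR-Gal4 trans-reporter system were exposed 24 h; DMSO defines baseline.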

[9] = biological target: human Retinoid X Receptor beta (RXRb), RXRB (gene 6257) (UniProt P28702); assay: ATG_RXRb_TRANS: Attagene TRANS-FACTORIAL HepG2 Assay for human Retinoid X Receptor beta (RXRb) (AID 2283013)
In short: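 HepG2 cells transiently transfected with multiplexed reporter units driven by GAL4-UAS and exogenous chimeric NR-Gal4 proteins; treated 24 h. Reporter mRNA measured by RT-PCR, 6-FAM labelling and capillary electrophoresis; gain-of-signal fitted versus DMSO baseline.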

[10] = read-out: E-selectin (Homo sapiens) (UniProt P16581); assay: BSK_3C_Eselectin: BioMAP Diversity Plus: 3C Assay for Eselectin Biomarker Activity (AID 2283015; active = hit-call score of the fitted dose curve at least 0.9, where 1 is the maximum; inactive = score below 0.9); settings: primary human endothelial cells (HUVEC); actives raise or lower the signal
In short: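 Primary human umbilical vein endothelial cells (3C system) were dosed with chemical and cell-surface E-selectin measured by ELISA 24 h later. Bidirectional curve fitting used DMSO as negative control and baseline.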

[11] = read-out: Interleukin-1 alpha (IL1a), IL1A (gene 3552); assay: BSK_BE3C_IL1a: BioMAP Diversity Plus: BE3C Assay for Interleukin-1 alpha (IL1a) Biomarker Activity (AID 2283016; active = hit-call score of the fitted dose curve at least 0.9, where 1 is the maximum; inactive = score below 0.9); settings: primary human bronchial epithelial cells; actives raise or lower the signal
In short: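 Human primary bronchial epithelial cells (BE3C system) were dosed with compound and IL-1a measured by ELISA 24 h later. Activity was fitted bidirectionally against DMSO baseline; cytotoxicity was tracked in parallel cultures by SRB total-protein staining.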

[12] = read-out: Monocyte Chemoattractant Protein-1 (MCP1), CCL2 (gene 6347); assay: BSK_3C_MCP1: BioMAP Diversity Plus: 3C Assay for Monocyte Chemoattractant Protein-1 (MCP1) Biomarker Activity (AID 2283017; active = hit-call score of the fitted dose curve at least 0.9, where 1 is the maximum; inactive = score below 0.9); settings: primary human endothelial cells (HUVEC); actives raise or lower the signal
In short: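 Primary human umbilical vein endothelial cells (3C system) were exposed to test chemical for 24 h, after which MCP-1 was quantified by ELISA. Activity was fitted bidirectionally against DMSO as negative control and baseline.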

[13] = read-out: Monocyte Chemoattractant Protein-1 (MCP1), CCL2 (gene 6347); assay: BSK_4H_MCP1: BioMAP Diversity Plus: 4H Assay for Monocyte Chemoattractant Protein-1 (MCP1) Biomarker Activity (AID 2283018; active = hit-call score of the fitted dose curve at least 0.9, where 1 is the maximum; inactive = score below 0.9); settings: primary human endothelial cells (HUVEC); actives raise or lower the signal
In short: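 Human umbilical vein endothelial cells (4H system) dosed with chemical; MCP-1 measured by ELISA 24 h after dosing. Bidirectional curve fitting against DMSO negative control as baseline; parallel SRB total-protein staining tracks overt cytotoxicity.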

[14] = biological target: human RAR-related Orphan Receptor beta (RORb), RORB (gene 6096) (UniProt Q92753); assay: ATG_RORb_TRANS: Attagene TRANS-FACTORIAL HepG2 Assay for human RAR-related Orphan Receptor beta (RORb) (AID 2283010)
In short: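 HepG2 cells were transiently transfected with multiplexed GAL4-UAS reporter units expressing chimeric nuclear receptor–GAL4 proteins, then dosed for 24 h. Reporter mRNA was quantified by RT-PCR with fluorescent labelling and capillary electrophoresis; gain of signal was fitted relative to DMSO.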

[15] = biological target: human RAR-related Orphan Receptor gamma (RORg), RORC (gene 6097) (UniProt P51449); assay: ATG_RORg_TRANS: Attagene TRANS-FACTORIAL HepG2 Assay for human RAR-related Orphan Receptor gamma (RORg) (AID 2283011)
In short: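 Readout: reporter transcript induction (RT-PCR, fluorescent primer extension, capillary electrophoresis) after 24 h compound exposure of transiently transfected HepG2 cells carrying a RORg-Gal4 chimera and GAL4-UAS reporters; DMSO served as baseline, with increasing signal fitted.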

[16] = biological target: human Retinoic Acid Receptor gamma (RARg), RARG (gene 5916) (UniProt P13631); assay: ATG_RARg_TRANS: Attagene TRANS-FACTORIAL HepG2 Assay for human Retinoic Acid Receptor gamma (RARg) (AID 2283009);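 for AC50: AC50 is for reporter induction above DMSO meaning RARg activation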
In short: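 HepG2 cells transiently transfected with multiplexed reporter units expressing chimeric RARg-GAL4 and GAL4-UAS-driven reporters; 24 h compound exposure. Reporter mRNA quantified by RT-PCR with fluorescent labelling and capillary electrophoresis; gain-of-signal fitted relative to DMSO baseline.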

[17] = biological target: human Retinoic Acid Receptor beta (RARb), RARB (gene 5915) (UniProt P10826); assay: ATG_RARb_TRANS: Attagene TRANS-FACTORIAL HepG2 Assay for human Retinoic Acid Receptor beta (AID 2283004)
In short: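 HepG2 cells transiently transfected with multiplexed GAL4-UAS reporter units expressing chimeric NR–Gal4 fusions; 24 h compound exposure. Reporter mRNA quantified by RT-PCR, 6-FAM labelling, HpaI digestion and capillary electrophoresis; gain-of-signal fitted against DMSO baseline.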

[18] = biological target: human Thyroid Receptor alpha (THRa1), THRA (gene 7067) (UniProt P10827); assay: ATG_THRa1_TRANS: Attagene TRANS-FACTORIAL HepG2 Assay for human Thyroid Receptor alpha (THRa1) (AID 2283014)
In short: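 HepG2 cells transiently transfected with multiplexed GAL4-UAS reporter units for exogenous chimeric THRa1-Gal4; reporter mRNA measured 24 h after dosing by RT-PCR, 6-FAM labelling, HpaI digestion and capillary electrophoresis. Gain-of-signal fitted versus DMSO baseline.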

[19] = biological target: human Peroxisome Proliferator-activated Receptor delta (PPARd), PPARD (gene 5467) (UniProt Q03181); assay: ATG_PPARd_TRANS: Attagene TRANS-FACTORIAL HepG2 Assay for human Peroxisome Proliferator-activated Receptor delta (PPARd) (AID 2283002)
In short: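 Read-out is induced reporter mRNA, quantified by RT-PCR with fluorescent labelling and capillary electrophoresis after 24 h dosing. Cells are HepG2 transiently carrying multiple GAL4-UAS reporter units driven by exogenous NR-GAL4 chimeras; DMSO serves as baseline.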

[20] = biological target: Retinoic acid receptor RXR-alpha (Homo sapiens) (UniProt P19793); assay: ATG_RXRa_TRANS: Attagene TRANS-FACTORIAL HepG2 Assay for human Retinoid X Receptor alpha (RXRa) (AID 2283012)
In short: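 HepG2 cells transiently transfected with multiplexed GAL4-UAS reporter units and chimeric NR-GAL4 fusions, dosed 24 h. Reporter mRNA measured by RT-PCR, FAM labelling, HpaI digestion and capillary electrophoresis; gain-of-signal fitted relative to DMSO baseline.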

Measured: AC50

Sequence of Nuclear receptor subfamily 1 group I member 2 (Homo sapiens) (O75469 whole entry, looked up, the tested form may be a part): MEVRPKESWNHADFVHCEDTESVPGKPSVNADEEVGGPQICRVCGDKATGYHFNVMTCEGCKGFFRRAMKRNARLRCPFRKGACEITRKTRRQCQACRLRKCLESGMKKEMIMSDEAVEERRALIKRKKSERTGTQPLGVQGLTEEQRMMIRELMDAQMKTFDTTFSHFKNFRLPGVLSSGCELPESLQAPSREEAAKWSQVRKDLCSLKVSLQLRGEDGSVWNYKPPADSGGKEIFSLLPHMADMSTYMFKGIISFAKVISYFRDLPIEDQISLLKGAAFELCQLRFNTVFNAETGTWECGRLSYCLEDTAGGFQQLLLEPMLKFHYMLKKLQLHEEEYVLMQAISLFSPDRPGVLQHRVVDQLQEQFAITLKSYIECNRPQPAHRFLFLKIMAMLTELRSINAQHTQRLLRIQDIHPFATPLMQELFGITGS
Sequence of human Peroxisome Proliferator-activated Receptor alpha (PPARa), PPARA (gene 5465) (Q07869 whole entry, looked up, the tested form may be a part): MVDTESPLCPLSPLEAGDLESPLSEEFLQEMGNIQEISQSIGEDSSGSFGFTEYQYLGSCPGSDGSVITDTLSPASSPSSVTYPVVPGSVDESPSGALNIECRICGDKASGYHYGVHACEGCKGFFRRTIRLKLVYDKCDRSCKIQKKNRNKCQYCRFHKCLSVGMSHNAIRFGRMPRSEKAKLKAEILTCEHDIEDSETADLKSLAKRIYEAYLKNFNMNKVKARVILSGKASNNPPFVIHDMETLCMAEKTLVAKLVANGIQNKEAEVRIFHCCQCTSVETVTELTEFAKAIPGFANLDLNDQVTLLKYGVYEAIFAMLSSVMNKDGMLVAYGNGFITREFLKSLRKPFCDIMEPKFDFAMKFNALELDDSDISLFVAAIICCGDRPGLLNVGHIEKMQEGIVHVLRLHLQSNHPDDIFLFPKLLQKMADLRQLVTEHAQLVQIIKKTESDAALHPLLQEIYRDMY
Sequence of Retinoic acid receptor alpha (Homo sapiens) (P10276 whole entry, looked up, the tested form may be a part): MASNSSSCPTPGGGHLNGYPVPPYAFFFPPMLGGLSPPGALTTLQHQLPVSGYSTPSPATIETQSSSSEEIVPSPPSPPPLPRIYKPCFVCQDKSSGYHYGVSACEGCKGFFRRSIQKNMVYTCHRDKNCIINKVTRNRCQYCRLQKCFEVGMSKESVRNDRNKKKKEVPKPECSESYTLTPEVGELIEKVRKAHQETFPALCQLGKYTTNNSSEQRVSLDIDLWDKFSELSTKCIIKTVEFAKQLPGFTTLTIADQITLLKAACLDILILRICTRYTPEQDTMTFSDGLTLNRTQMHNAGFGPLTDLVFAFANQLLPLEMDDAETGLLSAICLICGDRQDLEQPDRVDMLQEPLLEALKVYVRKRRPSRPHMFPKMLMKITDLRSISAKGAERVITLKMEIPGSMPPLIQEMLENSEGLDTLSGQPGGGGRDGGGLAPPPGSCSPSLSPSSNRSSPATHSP
Sequence of human Retinoid X Receptor beta (RXRb), RXRB (gene 6257) (P28702 whole entry, looked up, the tested form may be a part): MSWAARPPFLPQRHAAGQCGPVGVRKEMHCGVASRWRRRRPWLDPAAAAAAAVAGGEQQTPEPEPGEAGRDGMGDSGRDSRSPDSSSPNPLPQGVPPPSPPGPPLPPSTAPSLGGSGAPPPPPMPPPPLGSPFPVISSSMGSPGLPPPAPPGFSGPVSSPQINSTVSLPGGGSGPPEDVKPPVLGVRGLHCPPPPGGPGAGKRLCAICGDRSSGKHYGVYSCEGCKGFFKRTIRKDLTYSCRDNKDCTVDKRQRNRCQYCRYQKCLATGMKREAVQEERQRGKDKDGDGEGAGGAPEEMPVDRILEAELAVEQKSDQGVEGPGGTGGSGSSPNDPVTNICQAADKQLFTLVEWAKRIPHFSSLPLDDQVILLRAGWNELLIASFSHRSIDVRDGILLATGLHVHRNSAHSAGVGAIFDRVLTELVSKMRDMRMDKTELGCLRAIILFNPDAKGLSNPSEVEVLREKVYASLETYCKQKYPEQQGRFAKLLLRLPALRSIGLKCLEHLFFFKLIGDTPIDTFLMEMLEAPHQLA
Sequence of human RAR-related Orphan Receptor gamma (RORg), RORC (gene 6097) (P51449 whole entry, looked up, the tested form may be a part): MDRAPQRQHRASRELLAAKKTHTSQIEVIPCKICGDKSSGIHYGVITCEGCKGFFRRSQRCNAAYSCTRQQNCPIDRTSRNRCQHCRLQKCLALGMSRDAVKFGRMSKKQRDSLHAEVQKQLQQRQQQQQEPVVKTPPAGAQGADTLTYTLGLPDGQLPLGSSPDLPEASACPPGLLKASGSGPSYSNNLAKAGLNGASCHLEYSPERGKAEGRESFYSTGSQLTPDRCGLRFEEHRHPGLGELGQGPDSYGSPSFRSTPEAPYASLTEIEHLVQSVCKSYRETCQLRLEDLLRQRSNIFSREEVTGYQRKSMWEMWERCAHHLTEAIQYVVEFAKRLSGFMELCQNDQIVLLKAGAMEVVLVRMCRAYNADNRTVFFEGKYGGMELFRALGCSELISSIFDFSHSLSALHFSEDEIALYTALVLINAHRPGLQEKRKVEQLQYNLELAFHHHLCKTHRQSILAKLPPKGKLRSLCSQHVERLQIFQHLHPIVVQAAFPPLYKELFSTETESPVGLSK
Sequence of Peroxisome proliferator-activated receptor gamma (Homo sapiens) (P37231 whole entry, looked up): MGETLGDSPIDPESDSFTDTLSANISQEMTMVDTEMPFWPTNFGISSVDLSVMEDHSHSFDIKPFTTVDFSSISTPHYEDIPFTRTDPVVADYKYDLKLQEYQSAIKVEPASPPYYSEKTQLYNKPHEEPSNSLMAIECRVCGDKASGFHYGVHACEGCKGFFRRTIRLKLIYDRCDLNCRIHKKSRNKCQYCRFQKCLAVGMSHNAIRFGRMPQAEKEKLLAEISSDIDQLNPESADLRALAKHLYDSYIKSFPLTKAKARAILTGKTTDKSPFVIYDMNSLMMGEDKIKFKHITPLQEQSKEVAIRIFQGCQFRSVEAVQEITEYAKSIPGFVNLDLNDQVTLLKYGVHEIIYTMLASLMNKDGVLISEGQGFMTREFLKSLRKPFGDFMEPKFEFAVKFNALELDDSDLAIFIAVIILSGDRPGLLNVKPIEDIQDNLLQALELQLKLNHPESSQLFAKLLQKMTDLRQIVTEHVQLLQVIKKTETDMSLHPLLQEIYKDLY
Sequence of Retinoic acid receptor RXR-alpha (Homo sapiens) (P19793 whole entry, looked up, the tested form may be a part): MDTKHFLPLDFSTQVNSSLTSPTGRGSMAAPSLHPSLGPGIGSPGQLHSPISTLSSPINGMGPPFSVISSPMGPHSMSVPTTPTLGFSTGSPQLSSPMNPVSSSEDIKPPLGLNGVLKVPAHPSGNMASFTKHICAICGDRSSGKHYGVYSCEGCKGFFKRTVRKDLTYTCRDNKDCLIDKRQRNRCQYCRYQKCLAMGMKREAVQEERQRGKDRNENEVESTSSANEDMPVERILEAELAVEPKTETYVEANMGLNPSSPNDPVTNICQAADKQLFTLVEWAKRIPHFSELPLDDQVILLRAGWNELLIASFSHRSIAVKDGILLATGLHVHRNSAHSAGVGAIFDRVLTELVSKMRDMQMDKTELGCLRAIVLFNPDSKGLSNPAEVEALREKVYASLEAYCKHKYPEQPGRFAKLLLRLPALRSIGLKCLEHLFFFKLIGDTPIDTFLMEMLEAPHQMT
Sequence of human RAR-related Orphan Receptor beta (RORb), RORB (gene 6096) (Q92753 whole entry, looked up, the tested form may be a part): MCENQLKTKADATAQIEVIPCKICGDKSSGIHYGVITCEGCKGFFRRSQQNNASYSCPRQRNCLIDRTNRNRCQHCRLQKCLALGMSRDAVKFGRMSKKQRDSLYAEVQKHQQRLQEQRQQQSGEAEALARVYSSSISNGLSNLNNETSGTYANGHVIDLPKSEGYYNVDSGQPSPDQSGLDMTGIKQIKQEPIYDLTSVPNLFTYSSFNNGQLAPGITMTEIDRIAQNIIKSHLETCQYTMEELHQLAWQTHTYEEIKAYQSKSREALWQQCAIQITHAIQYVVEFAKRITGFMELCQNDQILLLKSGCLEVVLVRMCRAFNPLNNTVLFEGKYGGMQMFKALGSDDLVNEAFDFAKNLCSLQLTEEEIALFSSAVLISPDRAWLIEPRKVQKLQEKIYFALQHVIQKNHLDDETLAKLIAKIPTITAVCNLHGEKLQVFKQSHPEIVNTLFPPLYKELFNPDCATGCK
Sequence of human Retinoic Acid Receptor gamma (RARg), RARG (gene 5916) (P13631 whole entry, looked up, the tested form may be a part): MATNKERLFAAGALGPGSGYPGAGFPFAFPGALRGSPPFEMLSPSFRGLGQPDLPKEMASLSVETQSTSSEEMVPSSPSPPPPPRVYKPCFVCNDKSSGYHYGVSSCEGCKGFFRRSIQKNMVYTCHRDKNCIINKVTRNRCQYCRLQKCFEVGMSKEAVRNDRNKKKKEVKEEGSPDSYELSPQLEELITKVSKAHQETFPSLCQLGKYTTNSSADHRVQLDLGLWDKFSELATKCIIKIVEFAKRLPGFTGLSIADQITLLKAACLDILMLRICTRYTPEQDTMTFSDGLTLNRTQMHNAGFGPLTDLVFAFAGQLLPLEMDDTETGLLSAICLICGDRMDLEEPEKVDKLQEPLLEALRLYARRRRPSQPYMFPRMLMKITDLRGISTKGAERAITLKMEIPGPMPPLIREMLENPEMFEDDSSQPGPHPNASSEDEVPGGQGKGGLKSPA
Sequence of E-selectin (Homo sapiens) (P16581 whole entry, looked up): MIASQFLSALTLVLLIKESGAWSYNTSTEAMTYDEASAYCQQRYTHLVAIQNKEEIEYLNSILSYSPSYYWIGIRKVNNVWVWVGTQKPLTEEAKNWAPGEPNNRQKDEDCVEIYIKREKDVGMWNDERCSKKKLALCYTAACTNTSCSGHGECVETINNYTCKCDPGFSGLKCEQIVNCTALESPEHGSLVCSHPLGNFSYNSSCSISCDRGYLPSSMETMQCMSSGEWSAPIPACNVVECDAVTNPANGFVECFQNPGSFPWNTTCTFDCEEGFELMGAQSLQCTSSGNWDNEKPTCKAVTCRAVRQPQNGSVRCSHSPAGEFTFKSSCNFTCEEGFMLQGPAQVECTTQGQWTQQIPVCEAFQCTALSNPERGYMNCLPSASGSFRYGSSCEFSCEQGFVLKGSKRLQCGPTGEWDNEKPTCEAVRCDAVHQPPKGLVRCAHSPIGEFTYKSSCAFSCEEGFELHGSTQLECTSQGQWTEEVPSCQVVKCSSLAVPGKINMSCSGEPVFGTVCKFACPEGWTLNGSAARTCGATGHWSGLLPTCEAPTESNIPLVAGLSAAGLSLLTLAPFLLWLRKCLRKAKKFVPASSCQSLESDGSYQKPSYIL

CCCCCCCCOC(=O)c1ccccc1C(=O)OCCCCCCCC
inactive: [1] | [3] | [4] | [5] | [6] | [8] | [9] | [10] | [11] | [12] | [13]
active: [2] 14 µM | [7] 38.4 µM

O=C(NC(=O)c1cc(F)c(F)cc1Cl)Nc1cc(F)ccc1N1CCC(C(=O)O)CC1
active: [7] 0.954 µM
inactive: [1] | [2] | [3] | [4] | [6] | [8] | [14] | [15] | [10] | [11] | [12] | [13]

Cc1ccccc1O
inactive: [1] | [2] | [3] | [4] | [5] | [6] | [8] | [16] | [10] | [11] | [12] | [13]

ClC1=C(Cl)[C@]2(Cl)[C@@H]3[C@H]4C[C@H]([C@@H]5O[C@H]45)[C@@H]3[C@@]1(Cl)C2(Cl)Cl
active: [17] 0.859 µM | [6] 8.62 µM | [16] 0.937 µM | [13] 5.75 µM
inactive: [1] | [2] | [3] | [4] | [5] | [7] | [8] | [9] | [18] | [10] | [11] | [12]

Cc1ccc(O)c(C)c1
inactive: [1] | [2] | [3] | [19] | [4] | [17] | [6] | [7] | [14] | [9] | [18] | [10] | [11] | [12] | [13]

Sc1ccccc1
inactive: [1] | [2] | [3] | [19] | [4] | [6] | [8] | [15] | [9] | [18] | [10] | [11] | [12] | [13]

CC(C)(c1ccccc1)c1ccc(O)cc1
active: [1] 32.9 µM | [2] 35.3 µM | [4] 36.4 µM | [7] 18.3 µM | [8] 2.93 µM [middle of 4 runs] | [9] 9.21 µM [middle of 4 runs] | [10] 34.7 µM | [11] 32.2 µM | [12] 39.3 µM | [13] 20 µM
inactive: [3] | [19] | [17] | [5] | [7] | [16] | [14] | [20] | [18]

CCC(C)c1cc([N+](=O)[O-])cc([N+](=O)[O-])c1O (configuration not stated)
active: [1] 8.86 µM | [2] 11.3 µM | [3] 49.6 µM | [6] 8.95 µM | [7] 17.3 µM | [8] 26.9 µM | [10] 8.02 µM | [12] 9.99 µM | [13] 5.15 µM
inactive: [19] | [4] | [5] | [16] | [9] | [18] | [11]

Cc1cc(O)ccc1Cl
inactive: [1] | [2] | [3] | [19] | [4] | [17] | [6] | [7] | [8] | [16] | [15] | [9] | [18] | [10] | [11] | [12] | [13]

c1ccc(-c2ccccc2)cc1
inactive: [1] | [2] | [3] | [19] | [4] | [6] | [8] | [10] | [11] | [12] | [13]
active: [9] 110 µM

O=C(O)C(F)(F)C(F)(F)C(F)(F)C(F)(F)C(F)(F)C(F)(F)C(F)(F)C(F)(F)C(F)(F)F
active: [1] 56.8 µM and 53.1 µM | [2] 29.9 µM and 49.3 µM and 51.1 µM | [3] 33.4 µM and 24.7 µM and 23.9 µM | [4] 46.5 µM and 58.4 µM | [6] 36.3 µM and 46.6 µM and 45.4 µM | [7] 52.1 µM and 12.9 µM | [8] 45.7 µM and 60.9 µM | [16] 33.4 µM | [9] 18.1 µM and 13.4 µM and 13.2 µM | [10] 53.8 µM and 54.9 µM | [11] 18.5 µM and 11.9 µM and 13.4 µM | [12] 32.5 µM and 54.6 µM and 52.9 µM | [13] 48.2 µM and 53.7 µM
inactive: [1] | [19] | [4] | [17] | [5] | [8] | [16] | [14] | [15] | [18] | [10] | [13]
